Source: PubChem BioAssay (EPA / NIEHS)
Activity calls are given as the source filed them. Rule for the calls: active = hit-call score of the fitted dose curve at least 0.9, where 1 is the maximum; inactive = score below 0.9.

Experiments:
Conditions in all cases: mRNA level, 48 h; actives raise or lower the signal
[1] = read-out: Glutathione S-transferase M3 (GSTM3), GSTM3 (gene 2947); test: LTEA_HepaRG_GSTM3: Life Technologies and Expression Analysis (LTEA) Assay for Glutathione S-transferase M3 (GSTM3) using HepaRG (AID 2283501)
Outline: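 Expression of GSTM3 is determined by qRT-PCR in human liver HepaRG cells treated 48 h with an 8-point half-log range from 100 uM in 0.5% DMSO.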

[2] = read-out: Heat shock 70 kDa protein 1 (HSPA1A), gene 3303; test: LTEA_HepaRG_HSPA1A: Life Technologies and Expression Analysis (LTEA) Assay for Heat shock 70 kDa protein 1 (HSPA1A) using HepaRG (AID 2283502)
Outline: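 Differentiated human HepaRG cells in serum-free induction medium were exposed in duplicate for 48 h to eight concentrations (top 100 uM, half-log steps, 0.5% DMSO). HSPA1A mRNA was quantified by qRT-PCR, normalized to ACTB, GAPDH and POLR2A, and fitted bidirectionally against DMSO.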

[3] = read-out: Hypoxia-inducible factor 1-alpha (Homo sapiens) (UniProt Q16665); test: LTEA_HepaRG_HIF1A: Life Technologies and Expression Analysis (LTEA) Assay for Hypoxia-inducible factor 1 (HIF1A) Trancription factor using HepaRG (AID 2283503);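 note: HIF1A transcript by TaqMan qRT-PCR normalized to ACTB GAPDH and POLR2A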
Outline: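 HepaRG, 48 h exposure, 8-pt half-log series from 100 uM, 0.5% DMSO vehicle, duplicates. Readout: HIF1A transcript by qRT-PCR (Fluidigm array), housekeeping-normalised. Bidirectional curve fit vs DMSO baseline.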

[4] = read-out: 3-Hydroxy-3-Methylglutaryl-CoA Synthase 2 (HMGCS2), HMGCS2 (gene 3158); test: LTEA_HepaRG_HMGCS2: Life Technologies and Expression Analysis (LTEA) Assay for 3-Hydroxy-3-Methylglutaryl-CoA Synthase 2 (HMGCS2) using HepaRG (AID 2283504)
Outline: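 This steatosis marker was read as HMGCS2 mRNA change in HepaRG cells treated 48 h with up to 100 uM chemical. Normalisation used housekeeping genes; activity in either direction was fitted relative to 0.5% DMSO vehicle.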

HGF (gene 3082) = test: LTEA_HepaRG_HGF: Life Technologies and Expression Analysis (LTEA) Assay for Hepatocyte Growth Facto (HGF) using HepaRG (AID 2283505)
Outline: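 Using HepaRG monolayers kept in 0.5% DMSO, chemicals were tested in duplicate over eight half-log concentrations from 100 uM for 48 h. Endpoint: HGF mRNA change relative to DMSO, normalized to ACTB/GAPDH/POLR2A.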

[5] = read-out: Insulin Like Growth Factor 1 (IGF1), IGF1 (gene 3479); test: LTEA_HepaRG_IGF1: Life Technologies and Expression Analysis (LTEA) Assay for Insulin Like Growth Factor 1 (IGF1) using HepaRG (AID 2283506)
Outline: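 Differentiated human HepaRG cells were dosed for 48 h in serum-free induction medium with 0.5% DMSO, eight half-log concentrations up to 100 uM, in duplicate. IGF1 mRNA was quantified by qRT-PCR normalized to ACTB, GAPDH, POLR2A; bidirectional fitting versus DMSO.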

[6] = read-out: Intercellular Adhesion Molecule 1 (ICAM1), ICAM1 (gene 3383); test: LTEA_HepaRG_ICAM1: Life Technologies and Expression Analysis (LTEA) Assay for Intercellular Adhesion Molecule 1 (ICAM1) using HepaRG (AID 2283507)
Outline: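 Using the human liver line HepaRG, compounds are tested in duplicate over 48 h at concentrations up to 100 uM. Expression is determined by TaqMan qRT-PCR, normalized to endogenous controls, and analysed relative to 0.5% DMSO vehicle.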

[7] = read-out: Insulin-like growth factor-binding protein 1 (IGFBP1), IGFBP1 (gene 3484); test: LTEA_HepaRG_IGFBP1: Life Technologies and Expression Analysis (LTEA) Assay for Insulin-like growth factor-binding protein 1 (IGFBP1) using HepaRG (AID 2283508)
Outline: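 HepaRG, 48 h, 8 conc. (max 100 uM, half-log), duplicates, 0.5% DMSO. Readout: TaqMan qRT-PCR, ACTB/GAPDH/POLR2A normalisation. Fit: bidirectional vs DMSO.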

[8] = read-out: Interleukin 6 (IL6), IL6 (gene 3569); test: LTEA_HepaRG_IL6: Life Technologies and Expression Analysis (LTEA) Assay for Interleukin 6 (IL6) using HepaRG (AID 2283509)
Outline: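 HepaRG cells exposed in duplicate for 48 h to eight half-log concentrations, top 100 uM, in 0.5% DMSO serum-free induction medium. mRNA measured by qRT-PCR, normalized to ACTB, GAPDH and POLR2A. Bidirectional fit versus DMSO.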

[9] = read-out: Interleukin 6 Receptor (IL6R), IL6R (gene 3570); test: LTEA_HepaRG_IL6R: Life Technologies and Expression Analysis (LTEA) Assay for Interleukin 6 Receptor (IL6R) using HepaRG (AID 2283510)
Outline: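 Differentiated human HepaRG cells, plated 48 h then switched to serum-free induction medium, were dosed in duplicate for 48 h at eight half-log concentrations up to 100 uM in 0.5% DMSO. IL6R mRNA quantified by qRT-PCR, normalized to ACTB/GAPDH/POLR2A; bidirectional fit versus DMSO.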

[10] = read-out: Potassium channel subfamily K member 1 (KCNK1), KCNK1 (gene 3775); test: LTEA_HepaRG_KCNK1: Life Technologies and Expression Analysis (LTEA) Assay for Potassium channel subfamily K member 1 (KCNK1) using HepaRG (AID 2283511)
Outline: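 Differentiated HepaRG cells, 48 h exposure in serum-free induction medium with 0.5% DMSO; 8 concentrations, half-log from 100 uM, duplicate. KCNK1 mRNA by qRT-PCR, normalized to ACTB, GAPDH, POLR2A; bidirectional fit vs DMSO.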

[11] = read-out: Keratin 19 (KRT19), KRT19 (gene 3880); test: LTEA_HepaRG_KRT19: Life Technologies and Expression Analysis (LTEA) Assay for Keratin 19 (KRT19) using HepaRG (AID 2283512)
Outline: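 Readout is qRT-PCR of KRT19 mRNA, normalized to ACTB, GAPDH and POLR2A, from HepaRG cells treated 48 h with eight-point half-log dilutions topping at 100 uM. Activity in either direction is scored relative to 0.5% DMSO vehicle.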

[12] = read-out: Lipase C (LIPC), LIPC (gene 3990); test: LTEA_HepaRG_LIPC: Life Technologies and Expression Analysis (LTEA) Assay for Lipase C (LIPC) using HepaRG (AID 2283514)
Outline: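 HepaRG cells, 48 h after plating, treated in duplicate for 48 h in serum-free induction medium over 8 half-log concentrations from 100 uM, 0.5% DMSO. LIPC mRNA by TaqMan qRT-PCR normalized to ACTB/GAPDH/POLR2A; bidirectional fit versus DMSO.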

[13] = read-out: Lipoprotein lipase (LPL), LPL (gene 4023); test: LTEA_HepaRG_LPL: Life Technologies and Expression Analysis (LTEA) Assay for Lipoprotein lipase (LPL) using HepaRG (AID 2283515)
Outline: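 Differentiated HepaRG cells, plated 48 h, then exposed 48 h in serum-free induction medium to 8 concentrations (top 100 uM, half-log steps) in 0.5% DMSO, duplicate. LPL mRNA measured by qRT-PCR, normalized to ACTB, GAPDH and POLR2A.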

[14] = read-out: MicroRNA 122 (MIR122), gene 406906; test: LTEA_HepaRG_MIR122: Life Technologies and Expression Analysis (LTEA) Assay for MicroRNA 122 (MIR122) using HepaRG (AID 2283516); note: the transcript read is the microRNA miR-122
Outline: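 Differentiated human HepaRG cells were exposed 48 h in serum-free induction medium to eight half-log concentrations (top 100 uM, 0.5% DMSO). Transcript level was measured by TaqMan qRT-PCR, normalized to ACTB, GAPDH and POLR2A, and fitted bidirectionally versus DMSO.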

[15] = read-out: matrix metalloproteinase-10 (MMP10), MMP10 (gene 4319); test: LTEA_HepaRG_MMP10: Life Technologies and Expression Analysis (LTEA) Assay for matrix metalloproteinase-10 (MMP10) using HepaRG (AID 2283517)
Outline: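 Differentiated HepaRG cells in serum-free induction medium exposed 48 h in duplicate to 8-point half-log series up to 100 uM in 0.5% DMSO. mRNA quantified by qRT-PCR, normalised to ACTB, GAPDH, POLR2A; bidirectional fit versus DMSO.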

MYC, MYC (gene 4609) = test: LTEA_HepaRG_MYC: Life Technologies and Expression Analysis (LTEA) Assay for MYC using HepaRG (AID 2283518)
Outline: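 Expression changes were scored by TaqMan qRT-PCR with ACTB, GAPDH and POLR2A normalization. Cultures in serum-free induction medium received duplicate 8-point concentration series, highest 100 uM, for 48 h; DMSO (0.5%) served as baseline.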

[16] = read-out: Paternally Expressed 10 (PEG10), PEG10 (gene 23089); test: LTEA_HepaRG_PEG10: Life Technologies and Expression Analysis (LTEA) Assay for Paternally Expressed 10 (PEG10) using HepaRG (AID 2283520)
Outline: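 Differentiated HepaRG cells, plated 48 h then switched to serum-free induction medium, were exposed in duplicate for 48 h to eight half-log concentrations topping at 100 uM in 0.5% DMSO. PEG10 mRNA was quantified by TaqMan qRT-PCR, normalised to ACTB, GAPDH and POLR2A.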

[17] = read-out: JUN Transcription Factor, JUN (gene 3725); test: LTEA_HepaRG_JUN: Life Technologies and Expression Analysis (LTEA) Assay for JUN Transcription Factor using HepaRG (AID 2283513)
Outline: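 Differentiated HepaRG cells were exposed to chemicals for 48 h in serum-free induction medium, 8 concentrations from 100 uM in half-log steps, 0.5% DMSO vehicle, in duplicate. JUN mRNA was quantified by TaqMan qRT-PCR, normalized to ACTB, GAPDH, POLR2A.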

Measured: AC50

Sequence of Hypoxia-inducible factor 1-alpha (Homo sapiens) (Q16665 whole entry, looked up): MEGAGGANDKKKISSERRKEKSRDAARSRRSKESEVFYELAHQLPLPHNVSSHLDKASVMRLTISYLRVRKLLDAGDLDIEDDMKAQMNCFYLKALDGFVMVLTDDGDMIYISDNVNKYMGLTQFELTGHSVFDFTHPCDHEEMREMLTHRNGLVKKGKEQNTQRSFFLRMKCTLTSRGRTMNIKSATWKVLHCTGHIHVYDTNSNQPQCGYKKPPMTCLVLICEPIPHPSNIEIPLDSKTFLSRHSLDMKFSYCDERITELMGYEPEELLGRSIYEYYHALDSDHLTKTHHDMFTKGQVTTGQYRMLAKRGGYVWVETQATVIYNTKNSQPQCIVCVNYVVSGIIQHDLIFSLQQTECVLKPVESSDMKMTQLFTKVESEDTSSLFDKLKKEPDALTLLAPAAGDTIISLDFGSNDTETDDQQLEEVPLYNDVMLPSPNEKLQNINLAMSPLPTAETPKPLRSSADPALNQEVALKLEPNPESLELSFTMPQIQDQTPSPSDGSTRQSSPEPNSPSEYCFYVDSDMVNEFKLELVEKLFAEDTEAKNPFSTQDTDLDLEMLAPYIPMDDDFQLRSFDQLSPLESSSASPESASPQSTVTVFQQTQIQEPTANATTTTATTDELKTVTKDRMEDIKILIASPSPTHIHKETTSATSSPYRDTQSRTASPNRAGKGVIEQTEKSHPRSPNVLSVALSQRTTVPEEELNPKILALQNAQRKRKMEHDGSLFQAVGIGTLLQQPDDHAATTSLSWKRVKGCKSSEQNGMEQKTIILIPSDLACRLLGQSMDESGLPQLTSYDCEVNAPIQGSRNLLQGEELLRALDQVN

O=C(O)c1nc(Cl)ccc1Cl
not listed: [17]
inactive: all other assays above

CN(C)C(=S)SSC(=S)N(C)C
not listed: [7]
inactive: all other assays above

CCCC1COC(Cn2cncn2)(c2ccc(Cl)cc2Cl)O1 (centres undefined)
active: [1] 64.5 µM | [2] 90.5 µM | [3] 50 µM | [4] 36.5 µM | HGF (gene 3082) 50 µM | [5] 25.5 µM | [6] 77.1 µM | [7] 34.4 µM | [8] 83.2 µM | [11] 1.12 µM | [12] 35.8 µM | [13] 27.8 µM | [14] 49.5 µM | [15] 77.8 µM | MYC, MYC (gene 4609) 35.4 µM | [16] 15 µM
inactive: [9] | [10]
